Results from PubChem BioAssay AID1942 (Johns Hopkins Ion Channel Center, 2009).
Out of some 2,400 compounds screened, about 580 (24%) were called active. These entries were drawn from the full list. Unmarked numbers belong to inactive results.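 Rule for the calls: active = activity change at or above the mean plus 3 SD of buffer wells without dofetilide, per plate; inactive = the rest.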

Each compound was assayed against Potassium voltage-gated channel subfamily KQT member 2 (Rattus norvegicus) (UniProt O88943) (assay: KCNQ2 potentiation in CHO cells – cell-based, FluxOR thallium flux, counter-screen for hERG block protector project, confirmation (AID 1942;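 note: normalized value minus buffer-control mean plus three SD of buffer wells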)). Conditions: FluxOR thallium flux fluorescence, at 10 µM, active compounds read high.
Chain of Potassium voltage-gated channel subfamily KQT member 2 (Rattus norvegicus) (O88943 whole entry, looked up): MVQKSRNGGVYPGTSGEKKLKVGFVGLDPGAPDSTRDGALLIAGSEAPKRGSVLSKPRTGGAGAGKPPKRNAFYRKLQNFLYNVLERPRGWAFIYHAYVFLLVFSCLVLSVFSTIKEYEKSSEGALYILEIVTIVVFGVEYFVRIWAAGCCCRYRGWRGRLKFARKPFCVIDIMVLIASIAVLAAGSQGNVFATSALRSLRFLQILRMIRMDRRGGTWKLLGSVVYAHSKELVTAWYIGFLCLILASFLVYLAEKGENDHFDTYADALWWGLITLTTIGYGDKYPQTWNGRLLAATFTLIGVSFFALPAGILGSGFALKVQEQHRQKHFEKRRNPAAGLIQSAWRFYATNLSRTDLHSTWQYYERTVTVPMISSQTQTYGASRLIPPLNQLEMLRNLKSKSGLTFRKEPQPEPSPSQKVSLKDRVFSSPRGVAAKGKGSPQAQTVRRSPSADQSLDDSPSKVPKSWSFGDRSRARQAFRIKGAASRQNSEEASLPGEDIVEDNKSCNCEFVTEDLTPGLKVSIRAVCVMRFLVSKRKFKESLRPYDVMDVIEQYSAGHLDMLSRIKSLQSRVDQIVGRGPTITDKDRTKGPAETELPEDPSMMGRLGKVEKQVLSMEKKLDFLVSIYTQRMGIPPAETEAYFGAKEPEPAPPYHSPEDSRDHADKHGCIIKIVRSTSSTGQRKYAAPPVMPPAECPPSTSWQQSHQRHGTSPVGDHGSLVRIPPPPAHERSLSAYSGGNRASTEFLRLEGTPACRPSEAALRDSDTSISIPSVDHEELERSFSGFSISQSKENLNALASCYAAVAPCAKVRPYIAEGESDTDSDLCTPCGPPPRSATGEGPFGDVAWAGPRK

| Structure (SMILES) | activity change, less the hit threshold |
| --- | --- |
| Cc1cccnc1NC(=O)c1csnn1 | -13.6% |
| CC(=O)N(C1=C(N)C(=O)c2ccccc2C1=O)C(C)C | -9.1% |
| O=C1C2CC=CCC2C(=O)N1c1ccc(Cc2ccncc2)cc1 (configuration not stated) | -5.4% |
| N#Cc1ccc(-c2nc3ccc(Br)cc3c(=O)n2O)cc1 | 17.3% (active) |
| Cc1cccc(NC(=O)COc2coc(CN3CCN(c4ccccc4)CC3)cc2=O)c1 | -22.1% |
| O=C(Cn1cncn1)c1ccccc1Br | -24% |
| O=C(N/C(=C/c1ccc2c(c1)OCO2)C(=O)N1CCOCC1)c1cccs1 | -18.2% |
| CCC1(c2ccc(Cl)cc2)NC(=S)N(c2ccccc2)N1 (configuration not stated) | 84.8% (active) |
| CC(C)c1cccc(C(C)C)c1NC(=O)COC(=O)[C@H](C)NC(N)=O | -17.5% |
| O=C(NCC(c1cccs1)N1CCOCC1)c1cc(S(=O)(=O)N2CCOCC2)ccc1F (configuration not stated) | -15.4% |
| O=S(=O)(NC(=S)NC1CCCCC1)c1ccc(Br)cc1 | 5.4% (active) |
| CC(C)(C)c1nc(SCC(=O)N2CCCC2)c2ccccc2n1 | -0.3% |
| COc1ccccc1-n1c(CCC(=O)O)ccc1-c1ccccc1 | -13.3% |
| O=C(CSc1nnc(SCc2ccccc2)s1)N/N=C/c1ccc(Cl)cc1Cl | -22.9% |
| Cc1cc(-c2nnc(SCC(=O)Nc3ccc(C(F)(F)F)cc3)n2C)no1 | -23.1% |
| Cc1ccc(-c2nc3c(Cl)cc(Cl)cc3c(=O)n2O)cc1 | 142% (active) |
| C=CCNC(=S)NC(=O)c1ccc(C)c(Br)c1 | -17.6% |
| C=C(C)Cc1c(C)nc(-c2ccccc2)[nH]c1=O | -12.3% |
| O=C(NC1CCCC1)C(c1ccncc1)N(C(=O)Cn1nnc(-c2ccccc2F)n1)c1cccc(F)c1 (configuration not stated) | -18% |
| COCCn1cnc2c1c(=O)n(CC#N)c(=O)n2Cc1ccccc1 | -22% |
| O=C(CSc1nc2ccc(NC(=O)c3ccccc3C(=O)O)cc2s1)Nc1c(Cl)cccc1Cl | -7.3% |
| CCC1CCc2c(sc(NC(=O)C3CC=CCC3C(=O)O)c2C#N)C1 (configuration not stated) | 1.4% (active) |
| O=C(CCN1C(=O)/C(=C/c2cccs2)SC1=S)Nc1cccc(C(=O)O)c1 | -22.7% |
| O=C(Nc1ccccc1C(=O)O)c1cccc(NC(=O)c2ccccc2Br)c1 | -16% |
| CC(C)OC(=O)c1c(NS(=O)(=O)c2ccccc2)sc2c1CCCC2 | 9.1% (active) |

| Structure (SMILES) | activity change, less the hit threshold |
| --- | --- |
| CCOC(=O)NC(=S)Nc1ccc(C(C)(C)C)cc1Br | 2.1% (active) |
| O=C(CCn1c(=S)[nH]c2cc3c(cc2c1=O)OCO3)NCc1ccc(Cl)cc1 | -10.2% |
| COc1cc(NC(=O)CCCOc2ccc(Cl)cc2Cl)c(C(=O)O)cc1OC | -18.7% |
| O=C(C1CC(=O)N(c2ccc3c(c2)OCCO3)C1)N1CCCC(C(F)(F)F)C1 (configuration not stated) | -22.3% |
| COc1ccc(-n2ncc3c2CC(C)(C)CC3NC(=O)c2cn[nH]c2)cc1 (configuration not stated) | -22.9% |
| Cc1ccc(NC(=O)c2cc(NC(=O)/C=C\C(=O)O)ccc2N2CCCCC2)cc1 | 3.1% (active) |
| CN1C(=O)NC(c2cccc([N+](=O)[O-])c2)C2=C1CC(C)(C)CC2=O (configuration not stated) | -22.1% |
| Cc1cc(NC(=O)CSc2ccc(-c3ccc(F)cc3)nn2)no1 | -18.3% |
| CCCCN(CCCC)C(=S)NC(=O)c1ccccc1Cl | 89.6% (active) |
| N/C(=N\OCc1ccccc1)c1nonc1N | -14.5% |
| COC(=O)CNc1nc(Cl)nc(Nc2ccc(C)cc2)n1 | -22.2% |
| COc1ccc(-c2ccc3c(N)c(C(=O)c4ccc(OC)c(OC)c4)sc3n2)cc1 | -11.8% |
| O=C(c1ccc2c(c1)N(Cc1ccccc1F)C(=O)c1ccccc1S2(=O)=O)N1CCCC1 | -23.2% |
| CCOc1ccc(CC(C(N)=O)C(N)=O)cc1 | -21.3% |
| CCOc1cc(/C=C2/C(=O)ON=C2C)ccc1O | -11.8% |
| CCOC(=O)CC(=O)CSc1nc2c(C)c(C)ccc2cc1C | -15.8% |
| CCNC(=S)Nc1scc(-c2ccccc2)c1C(=O)OCC | 10.6% (active) |
| S=c1[nH]cc(Cc2ccccc2)s1 | 1.4% (active) |
| CC(C)C(=O)Nc1c(-c2ccccc2F)c(=O)c2ccccc2n1C | -21.5% |
| COc1ccc(S(=O)(=O)Nc2ccc(Cl)cn2)c(C)c1C | -12.1% |
| Cc1ccc(-c2c(=O)n(O)c3ccccc3[n+]2[O-])cc1 | 59.1% (active) |
| COc1cccc(N=Nc2ccc(O)c3ncccc23)c1 | -7.4% |
| Cc1cccc(N2CCN(C(=O)CNC(=O)c3cccc([N+](=O)[O-])c3)CC2)c1C | -27.6% |
| O=c1c2cc(Cl)ccc2nc(-c2ccc([N+](=O)[O-])cc2)n1O | 31.4% (active) |
| CCn1c(=S)[nH]c2sc3c(c2c1=O)CCCCC3 | 97.9% (active) |

| Structure (SMILES) | activity change, less the hit threshold |
| --- | --- |
| CCCCNC(=O)CC(NS(=O)(=O)c1ccc(C)cc1)c1ccco1 (configuration not stated) | -14.3% |
| COc1cccc([C@@H]2Oc3ccc(OC)cc3C(=O)[C@H]2OC(=O)NCc2ccc3c(c2)OCO3)c1 | -12.3% |
| CCc1nnc(NC(=O)CCC(=O)N2CCN(C3CCCCC3)CC2)s1 | -21.4% |
| CCN(Cc1ccc(OC)c(F)c1)C(=O)C1CCCO1 (configuration not stated) | -7.1% |
| Cc1nc2scc(C)n2c(=O)c1S(=O)(=O)Nc1ccc(N2CCOCC2)cc1 | -19.6% |
| Cn1cnnc1SCC(=O)NCc1ccccc1 | -24.1% |
| Cc1ccc(NC(=S)N2CCN(c3ccccc3F)CC2)c(C)c1 | -10.4% |
| O=C(O)C[C@H]1c2cc(F)ccc2S(=O)(=O)N1C1CCCCC1 | -10.2% |
| C/C(=N\Nc1nc2ccccc2s1)c1cccs1 | -9.9% |
| Cc1ccc(NC2=CC(=O)OC(C)C2)cc1 (configuration not stated) | -17.3% |
| CCOc1ccc2nc(N3C(=O)/C(=C/c4ccccc4)NC3=S)sc2c1 | -26.6% |
| O=[N+]([O-])c1cccnc1Sc1n[nH]c(-c2ccc(Cl)cc2)n1 | -16.6% |
| O=C(Nc1ccccc1)O/N=C/c1ccncc1 | -19.6% |
| COC(=O)c1cc(S(=O)(=O)NCC2CCN(Cc3cc(C)ccc3C)CC2)c[nH]1 | -11.5% |
| Cc1ccc(O)c(C(=O)CC(=O)c2ccc(Cl)cc2)c1 | -16.6% |
| CCc1nnc(NC(=O)c2cccc(S(=O)(=O)N3CCN(c4ccccc4)CC3)c2)s1 | -21.2% |
| CC[C@@H](C(=O)[C@@H](C)[C@@H](O)[C@H](C)CCc1ccc(C)c(O)c1C(=O)O)[C@H]1O[C@](CC)([C@H]2CC[C@](O)(CC)[C@H](C)O2)C[C@@H]1C | 155% (active) |
| Cc1nc(-c2ccccc2)cn(O)c1=O | -1% |
| C[C@@H]1CCCCCCCCCCC1=O | -18% |
| O=C(CCc1ccccc1Cl)Nc1ccc(S(=O)(=O)N2CCOCC2)cc1 | -19.3% |
| Cc1cccc(/C=C2/S/C(=N/N=C3\CC4CCC3(C)C4(C)C)NC2=O)c1 (configuration not stated) | -10.5% |
| Cc1cc(S(=O)(=O)NCC(C)C)ccc1OCC(=O)NCc1ccccn1 | -21.1% |
| CCCCOC(=O)c1ccc(NC(=S)NC(=O)c2c(Br)c(C)nn2C)cc1 | 10.4% (active) |
| CCCOc1ccc(C(=O)NNC(=S)NC(=O)c2ccccc2)cc1 | -24.3% |
| CCC(=O)Nc1cc(-c2nnc(OC)c3ccccc23)ccc1N1CCOCC1 | -7.7% |

| Structure (SMILES) | activity change, less the hit threshold |
| --- | --- |
| NS(=O)(=O)c1ccc(Sc2ccc3c(c2)CCC3)nc1 | -2.7% |
| CCCCOc1ccc(CC(=O)NCC(=O)O)cc1 | -16.8% |
| Cc1ccc(CNC(=O)CN2C(C)CCCC2C)cc1 (configuration not stated) | -17% |
| COc1cc(/C=N/NC(=O)NC2CCCCC2)ccc1O | -11.5% |
| Cc1cccc(C(=O)NC(=S)N(C)C2CCCCC2)c1 | 18.5% (active) |
| Cc1ccccc1C(=O)NNC(=O)c1cccc([N+](=O)[O-])c1 | -19.8% |
| COC(=O)C1=NN(C(=O)c2cccc(Br)c2)C(O)(c2ccc(Cl)cc2)C1 (configuration not stated) | 134% (active) |
| C=C(C)CNC(=S)NN=C1c2ccccc2-c2ccccc21 | -7.1% |
| CN(CC(=O)Nc1nc2ccccc2s1)S(=O)(=O)c1ccc(Cl)cc1 | -27% |
| COc1ccc(NC(=O)c2ccccc2SC)cc1OC | -19.4% |
| COc1ccc(N(CC(=O)N2CCN(Cc3ccccc3)CC2)S(C)(=O)=O)cc1 | -25.7% |
| CCC1CCCCN1C(=S)NC(=O)c1cccc([N+](=O)[O-])c1 (configuration not stated) | 24% (active) |
| O=C(Nc1cccc(N=Cc2cc(Cl)cc(Br)c2O)c1)c1ccco1 | 22.4% (active) |
| Cc1ccc(NC(=O)CCC(=O)OCC(F)(F)C(F)F)cc1 | -23% |
| O=C(O)/C=C/C(=O)Nc1ccc(OC(F)(F)F)cc1 | -10.2% |
| O=C(N/N=C/c1ccccn1)c1sc2ccccc2c1Cl | 27.4% (active) |
| CCc1ccc(/C=C/C(=O)C2C(=O)c3ccccc3C2=O)cc1 | 37.2% (active) |
| Cc1cc(C)c2nc(NC(=O)C3CCCO3)sc2c1 (configuration not stated) | -17% |
| O=C(NC(=S)N1CCc2ccccc21)c1ccccc1Cl | 65.2% (active) |
| CCC(=O)Nc1ccc(C(=O)NNC(=O)c2cc([N+](=O)[O-])cc([N+](=O)[O-])c2)cc1 | -17.8% |
| Cn1nc(C(F)(F)F)c(-c2ccc(Br)cc2)c1NC(=O)c1cccnc1 | -21.4% |
| Cc1cccc(/C=C/C(=O)c2cc(Br)ccc(=O)c2O)c1 | 3% (active) |
